According to the supplement of paper PMC10849652:
About 7,900 targets were measured; listed, in parts, are those with a hit and a random draw of the rest. About 0.6% of all pairs of compound and target were hits. Values without a mark were called inactive.

Columns and labels:
Assay in all cases: log2 fold change, soluble protein after heating vs DMSO (PISA); higher = thermal stabilisation; K562 cells, 10 uM, 30 min; active = over 0.2 and 3.5 SD of the protein, either way, in both replicates (recomputed)
[1] = compound: CC1=C(C=C(C=C1)NC(=O)C2=CC(=CC=C2)C(C)(C)C#N)NC3=CC4=C(C=C3)N=CN(C4=O)C
Procedure, shortened: (§1)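 K562 cells at 2×10^6 cells/mL were exposed to 10 μM compound for 30 min, then aliquots were heated for 3 min across 48°C-58°C, pooled, and extracted in PBS containing 0.5% NP-40 at 4°C. The supernatant after 21,000xg for 90 min was taken as soluble protein and measured by TMTpro 16plex LC-MS/MS with channel sums equalised. Thermal stability is reported relative to control samples, with values from duplicates. Fold changes are given on a log2 scale.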

[2] = compound: CC1=C(C=C(C=C1)NC(=O)C2=CC(=CC=C2)N(C)C)NC(=O)C3=CC=C(C=C3)O
Procedure, shortened: as §1

[3] = compound: CC1=CC=C(C=C1)SC2=C3C=C(SC3=CN=C2)C(=O)N
Procedure, shortened: as §1

[4] = compound: CC1=NC(=CC=C1)C2=C(N=C(N2)C(C)(C)C)C3=CC4=NC=CN=C4C=C3
Procedure, shortened: as §1

Nexturastat A = compound: CCCCN(Cc1ccc(C(=O)NO)cc1)C(=O)Nc1ccccc1 [Nexturastat A]
Procedure, shortened: as §1

vemurafenib = compound: CCCS(=O)(=O)Nc1ccc(F)c(C(=O)c2c[nH]c3ncc(-c4ccc(Cl)cc4)cc23)c1F [vemurafenib]
Procedure, shortened: as §1

[5] = compound: CCCS(=O)(=O)Nc1ccc(F)c(C(=O)c2c[nH]c3ncc(Cl)cc23)c1F
Procedure, shortened: as §1

[6] = compound: CCCc1cc(C)[nH]c(=O)c1CNC(=O)c1cc(-c2ccnc(N3CCN(C)CC3)c2)cc2c1cnn2C(C)C
Procedure, shortened: as §1

givinostat = compound: CCN(CC)Cc1ccc2cc(COC(=O)Nc3ccc(C(=O)NO)cc3)ccc2c1 [givinostat]
Procedure, shortened: as §1

barasertib = compound: CCN(CCCOc1ccc2c(Nc3cc(CC(=O)Nc4cccc(F)c4)[nH]n3)ncnc2c1)CCOP(=O)(O)O [barasertib]
Procedure, shortened: as §1

[7] = compound: CC[C@@H]1C(=O)N(C)c2cnc(Nc3ccc(C(=O)NC4CCN(C)CC4)cc3OC)nc2N1C1CCCC1
Procedure, shortened: as §1

volasertib = compound: CC[C@@H]1C(=O)N(C)c2cnc(Nc3ccc(C(=O)N[C@H]4CC[C@H](N5CCN(CC6CC6)CC5)CC4)cc3OC)nc2N1C(C)C [volasertib]
Procedure, shortened: as §1

[8] = compound: CC[C@H](C)N1C=C(C2=C(C=C(C=C21)C3=CN=C(C=C3)N4CCNCC4)C(=O)NCC5=C(C=C(NC5=O)C)C)C
Procedure, shortened: as §1

epoxomicin = compound: CC[C@H](C)[C@@H](C(=O)N[C@@H]([C@@H](C)O)C(=O)N[C@@H](CC(C)C)C(=O)[C@]1(CO1)C)NC(=O)[C@H]([C@@H](C)CC)N(C)C(=O)C [epoxomicin]
Procedure, shortened: as §1

[9] = compound: CCn1c(C(=O)N(C2CC2)C2CC2)cc2c3c(ncn3C)c(Nc3cc(C)n(C)n3)nc21
Procedure, shortened: as §1

[10] = compound: CCn1cc(-c2ccnc3[nH]c(-c4cccc(CN(C)C)c4)cc23)c(-c2ccc(NC(=O)N(C)C)cc2)n1
Procedure, shortened: as §1

[11] = compound: CN(C)CC(=O)Nc1ccc2[nH]c(=O)c3ccccc3c2c1
Procedure, shortened: as §1

rosiglitazone = compound: CN(CCOC1=CC=C(C=C1)C[C@H]2C(=O)NC(=O)S2)C3=CC=CC=N3 (racemic) [rosiglitazone]
Procedure, shortened: as §1

[12] = compound: CN1C2=C(C3=C1C(=O)N(N=C3)CC4=CC(=CC=C4)N)SC(=C2)S(=O)C
Procedure, shortened: as §1

[13] = compound: CN1CCC(CNc2ccc3ncc(-c4cccc(OC(F)(F)F)c4)n3n2)CC1
Procedure, shortened: as §1

UniProt P23276, sequence (P23276 whole entry, looked up): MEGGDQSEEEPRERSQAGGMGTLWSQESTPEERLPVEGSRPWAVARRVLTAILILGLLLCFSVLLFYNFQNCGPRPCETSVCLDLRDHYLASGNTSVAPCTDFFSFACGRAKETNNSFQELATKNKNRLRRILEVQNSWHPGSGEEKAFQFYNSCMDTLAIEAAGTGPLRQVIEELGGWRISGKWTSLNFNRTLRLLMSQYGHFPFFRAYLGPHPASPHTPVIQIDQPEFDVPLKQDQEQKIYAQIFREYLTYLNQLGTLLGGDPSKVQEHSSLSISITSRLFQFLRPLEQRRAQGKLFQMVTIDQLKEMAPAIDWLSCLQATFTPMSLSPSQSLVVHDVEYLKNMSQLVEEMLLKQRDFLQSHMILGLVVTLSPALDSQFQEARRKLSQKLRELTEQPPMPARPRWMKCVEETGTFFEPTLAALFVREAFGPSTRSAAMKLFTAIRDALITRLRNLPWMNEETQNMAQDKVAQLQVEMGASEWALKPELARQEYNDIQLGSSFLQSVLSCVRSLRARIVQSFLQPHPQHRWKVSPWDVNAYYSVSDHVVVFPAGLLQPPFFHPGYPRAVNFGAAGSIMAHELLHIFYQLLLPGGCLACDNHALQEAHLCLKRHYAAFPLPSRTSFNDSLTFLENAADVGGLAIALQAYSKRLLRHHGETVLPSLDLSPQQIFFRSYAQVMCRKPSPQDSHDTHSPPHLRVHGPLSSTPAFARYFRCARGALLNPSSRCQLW
UniProt Q13422, sequence (Q13422 whole entry, looked up): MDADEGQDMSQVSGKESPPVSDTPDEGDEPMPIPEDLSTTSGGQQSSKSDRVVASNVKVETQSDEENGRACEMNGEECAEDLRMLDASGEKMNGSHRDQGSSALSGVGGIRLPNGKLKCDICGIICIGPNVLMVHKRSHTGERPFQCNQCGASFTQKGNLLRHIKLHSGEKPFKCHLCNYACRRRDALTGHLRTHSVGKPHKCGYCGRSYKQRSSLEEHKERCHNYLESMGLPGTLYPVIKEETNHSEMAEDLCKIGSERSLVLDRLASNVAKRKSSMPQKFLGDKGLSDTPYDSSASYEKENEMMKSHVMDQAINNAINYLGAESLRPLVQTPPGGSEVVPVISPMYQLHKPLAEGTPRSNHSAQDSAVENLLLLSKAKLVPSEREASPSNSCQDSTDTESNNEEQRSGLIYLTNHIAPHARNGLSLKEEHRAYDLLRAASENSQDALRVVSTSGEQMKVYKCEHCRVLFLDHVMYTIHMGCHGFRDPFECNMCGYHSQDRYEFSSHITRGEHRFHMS
UniProt Q9BPX6, sequence (Q9BPX6 whole entry, looked up): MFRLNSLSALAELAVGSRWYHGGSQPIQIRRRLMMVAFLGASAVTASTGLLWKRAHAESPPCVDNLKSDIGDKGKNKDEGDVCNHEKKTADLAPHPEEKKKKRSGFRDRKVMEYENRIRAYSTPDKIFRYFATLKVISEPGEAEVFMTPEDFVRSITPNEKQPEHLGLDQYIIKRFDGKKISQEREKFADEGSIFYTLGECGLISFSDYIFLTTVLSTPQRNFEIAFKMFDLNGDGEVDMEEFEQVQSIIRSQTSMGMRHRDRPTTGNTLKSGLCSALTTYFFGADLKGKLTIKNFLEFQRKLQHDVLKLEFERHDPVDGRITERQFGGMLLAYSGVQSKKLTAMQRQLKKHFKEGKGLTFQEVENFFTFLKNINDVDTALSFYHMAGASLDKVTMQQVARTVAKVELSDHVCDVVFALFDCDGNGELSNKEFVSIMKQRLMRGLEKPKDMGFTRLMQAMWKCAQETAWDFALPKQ
UniProt Q9NVH2, sequence (Q9NVH2 whole entry, looked up): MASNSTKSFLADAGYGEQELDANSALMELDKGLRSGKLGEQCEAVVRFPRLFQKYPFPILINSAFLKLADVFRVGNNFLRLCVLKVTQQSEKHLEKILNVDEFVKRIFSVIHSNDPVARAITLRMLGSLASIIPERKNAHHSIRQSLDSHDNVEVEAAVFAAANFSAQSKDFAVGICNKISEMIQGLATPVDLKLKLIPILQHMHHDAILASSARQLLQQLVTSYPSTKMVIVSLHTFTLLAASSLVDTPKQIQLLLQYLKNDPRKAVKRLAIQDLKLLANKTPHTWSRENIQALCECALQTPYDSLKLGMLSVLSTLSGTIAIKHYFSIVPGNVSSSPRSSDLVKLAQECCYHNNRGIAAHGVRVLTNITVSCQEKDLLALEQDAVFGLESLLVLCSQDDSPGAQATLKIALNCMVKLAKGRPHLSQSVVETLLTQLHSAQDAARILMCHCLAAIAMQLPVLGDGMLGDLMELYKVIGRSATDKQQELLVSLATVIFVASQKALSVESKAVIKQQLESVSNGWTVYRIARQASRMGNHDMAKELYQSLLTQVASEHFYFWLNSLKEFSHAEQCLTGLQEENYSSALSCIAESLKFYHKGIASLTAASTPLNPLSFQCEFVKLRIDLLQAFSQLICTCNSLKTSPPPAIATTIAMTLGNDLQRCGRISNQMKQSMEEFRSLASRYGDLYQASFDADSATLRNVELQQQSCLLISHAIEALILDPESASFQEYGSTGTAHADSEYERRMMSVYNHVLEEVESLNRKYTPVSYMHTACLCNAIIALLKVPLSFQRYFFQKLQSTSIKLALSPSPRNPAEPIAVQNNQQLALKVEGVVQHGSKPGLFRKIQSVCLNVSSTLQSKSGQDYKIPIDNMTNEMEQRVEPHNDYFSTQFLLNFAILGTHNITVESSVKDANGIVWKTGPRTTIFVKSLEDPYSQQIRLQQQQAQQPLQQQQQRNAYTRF
UniProt Q9UPY8, sequence (Q9UPY8 whole entry, looked up): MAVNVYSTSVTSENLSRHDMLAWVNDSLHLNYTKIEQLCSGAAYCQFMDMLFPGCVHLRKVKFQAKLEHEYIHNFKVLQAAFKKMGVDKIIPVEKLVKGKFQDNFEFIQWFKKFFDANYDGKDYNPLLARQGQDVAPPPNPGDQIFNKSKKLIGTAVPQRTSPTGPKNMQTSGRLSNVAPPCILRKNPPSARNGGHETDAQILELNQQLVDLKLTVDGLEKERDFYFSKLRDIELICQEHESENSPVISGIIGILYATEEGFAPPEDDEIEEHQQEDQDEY
UniProt Q96AQ8, sequence (Q96AQ8 whole entry, looked up): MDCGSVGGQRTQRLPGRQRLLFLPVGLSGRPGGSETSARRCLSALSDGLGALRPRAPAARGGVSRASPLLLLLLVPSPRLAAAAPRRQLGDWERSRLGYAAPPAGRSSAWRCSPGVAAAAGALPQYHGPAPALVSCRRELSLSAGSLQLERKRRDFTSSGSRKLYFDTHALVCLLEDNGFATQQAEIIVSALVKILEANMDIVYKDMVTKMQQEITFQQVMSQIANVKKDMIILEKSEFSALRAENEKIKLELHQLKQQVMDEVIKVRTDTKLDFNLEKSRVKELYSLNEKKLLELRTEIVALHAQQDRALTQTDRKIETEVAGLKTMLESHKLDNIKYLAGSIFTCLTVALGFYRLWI
UniProt Q14624, sequence (Q14624 whole entry, looked up): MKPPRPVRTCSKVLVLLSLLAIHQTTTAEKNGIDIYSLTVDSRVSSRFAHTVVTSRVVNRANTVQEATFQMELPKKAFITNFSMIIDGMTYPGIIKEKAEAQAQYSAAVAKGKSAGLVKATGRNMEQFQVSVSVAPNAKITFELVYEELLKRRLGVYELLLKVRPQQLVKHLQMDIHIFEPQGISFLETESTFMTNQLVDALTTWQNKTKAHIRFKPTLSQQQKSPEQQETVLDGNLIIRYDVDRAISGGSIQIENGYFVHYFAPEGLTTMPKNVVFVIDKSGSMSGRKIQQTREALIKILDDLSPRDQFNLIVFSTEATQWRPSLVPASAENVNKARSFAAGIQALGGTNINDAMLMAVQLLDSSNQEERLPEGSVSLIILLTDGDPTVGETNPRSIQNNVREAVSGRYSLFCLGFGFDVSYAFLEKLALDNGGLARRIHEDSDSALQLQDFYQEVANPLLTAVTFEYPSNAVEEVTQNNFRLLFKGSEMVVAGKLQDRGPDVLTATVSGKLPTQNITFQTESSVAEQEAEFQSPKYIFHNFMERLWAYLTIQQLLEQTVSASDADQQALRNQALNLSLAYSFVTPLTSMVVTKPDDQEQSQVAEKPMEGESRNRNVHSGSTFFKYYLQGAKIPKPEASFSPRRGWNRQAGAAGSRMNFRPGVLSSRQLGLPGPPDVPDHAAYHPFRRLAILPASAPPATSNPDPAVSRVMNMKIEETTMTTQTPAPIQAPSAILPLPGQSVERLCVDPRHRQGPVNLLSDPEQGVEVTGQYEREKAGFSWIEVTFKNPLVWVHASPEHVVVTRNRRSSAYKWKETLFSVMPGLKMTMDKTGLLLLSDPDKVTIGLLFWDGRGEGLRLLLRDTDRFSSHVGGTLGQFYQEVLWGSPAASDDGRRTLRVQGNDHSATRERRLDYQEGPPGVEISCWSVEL
UniProt P01116, sequence (P01116 whole entry, looked up): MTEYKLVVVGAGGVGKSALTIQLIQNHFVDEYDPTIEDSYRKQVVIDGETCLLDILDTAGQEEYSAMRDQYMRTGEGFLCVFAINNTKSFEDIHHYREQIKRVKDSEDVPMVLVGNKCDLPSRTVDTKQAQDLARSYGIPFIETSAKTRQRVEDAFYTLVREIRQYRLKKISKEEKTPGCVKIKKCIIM
UniProt P07948, sequence (P07948 whole entry, looked up): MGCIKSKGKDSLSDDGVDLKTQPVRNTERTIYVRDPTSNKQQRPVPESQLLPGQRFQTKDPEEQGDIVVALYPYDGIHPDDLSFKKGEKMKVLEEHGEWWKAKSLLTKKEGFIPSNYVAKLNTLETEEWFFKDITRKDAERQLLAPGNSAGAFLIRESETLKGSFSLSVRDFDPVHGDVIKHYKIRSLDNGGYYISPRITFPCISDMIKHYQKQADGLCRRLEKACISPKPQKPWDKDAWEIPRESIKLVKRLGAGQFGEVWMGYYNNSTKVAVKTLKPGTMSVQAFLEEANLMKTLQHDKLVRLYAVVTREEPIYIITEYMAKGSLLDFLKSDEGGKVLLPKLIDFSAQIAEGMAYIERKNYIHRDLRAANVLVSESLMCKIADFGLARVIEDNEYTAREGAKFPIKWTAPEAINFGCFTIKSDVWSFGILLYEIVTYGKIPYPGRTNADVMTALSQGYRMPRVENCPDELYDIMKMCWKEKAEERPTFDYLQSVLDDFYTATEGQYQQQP

Row | Target | log2 fold change [1] | log2 fold change [2] | log2 fold change [3] | log2 fold change [4] | log2 fold change (Nexturastat A) | log2 fold change (vemurafenib) | log2 fold change [5] | log2 fold change [6] | log2 fold change (givinostat) | log2 fold change (barasertib) | log2 fold change [7] | log2 fold change (volasertib) | log2 fold change [8] | log2 fold change (epoxomicin) | log2 fold change [9] | log2 fold change [10] | log2 fold change [11] | log2 fold change (rosiglitazone) | log2 fold change [12] | log2 fold change [13]
1 | MCUR1 (UniProt Q96AQ8) | 0 | -0.067 | -0.01 | 0.012 | -0.06 | 0.018 | -0.041 | -0.079 | -0.033 | -0.008 | 0.022 | 0.137 | 0.006 | 0.009 | -0.027 | -0.041 | -0.038 | 0.025 | -0.042 | -0.115
2 | MAP2K2 (UniProt P36507) | -0.018 | 0.013 | 0.009 | 0.028 | -0.001 | -0.008 | -0.002 | 0.17 | 0.014 | 0.011 | -0.12 | 0.084 | 0.077 | 0.044 | -0.02 | -0.06 | 0.022 | 0.04 | -0.056 | -0.1
3 | MAST4 (UniProt O15021) | 0.003 | -0.246 | 0.061 | 0.044 | -0.08 | 0.021 | 0.055 | 0.072 | -0.024 | 0.028 | -0.059 | -0.22 | 0.073 | 0.048 | 0.056 | -0.102 | -0.009 | 0.067 | -0.115 | -0.384
4 | MFF (UniProt Q9GZY8) | -0.036 | 0.002 | 0.039 | 0.02 | 0.006 | -0.013 | 0.018 | -0.117 | 0.033 | 0.036 | -0.007 | 0 | -0.046 | 0.037 | 0 | 0.043 | -0.031 | 0.035 | 0.031 | -0.386 (active)
5 | KEL (UniProt P23276) | -0.004 | -0.061 | 0.117 | 0.01 | 0.117 | -0.009 | -0.015 | -0.014 | -0.056 | -0.029 | 0.195 | -0.085 | -0.085 | 0.063 | 0.033 | -0.013 | -0.007 | 0.024 | 0.018 | 0.088
6 | KRAS isoform 2 (UniProt P01116) | -0.034 | 0.046 | -0.023 | -0.026 | -0.063 | -0.03 | -0.093 | -0.073 | 0.014 | 0.003 | 0.08 | 0.026 | -0.047 | 0.027 | -0.007 | -0.073 | 0 | 0.038 | 0.062 | 0.141
7 | MICU1 isoform 3 (UniProt Q9BPX6) | -0.002 | 0.052 | -0.003 | -0.028 | 0.117 | -0.049 | 0.042 | -0.001 | 0 | 0.012 | -0.113 | -0.281 | 0.031 | 0.026 | -0.009 | 0.008 | 0.006 | -0.01 | 0.077 | -0.369 (active)
8 | INTS7 (UniProt Q9NVH2) | 0.134 | -0.007 | 0.088 | 0.091 | -0.001 | 0.039 | 0.018 | 0.027 | 0.242 | 0.022 | 0.035 | -0.313 | 0.1 | -0.029 | -0.119 | -0.1 | 0.038 | 0.033 | 0.069 | 0.3
9 | MAGI1 (UniProt Q96QZ7) | 0.041 | 0.041 | -0.027 | -0.023 | 0.074 | 0.018 | -0.009 | -0.026 | -0.013 | -0.008 | 0.041 | 0.031 | 0.026 | -0.045 | 0.005 | 0.012 | -0.041 | 0.016 | 0.014 | -0.011
10 | KPNA6 (UniProt O60684) | -0.06 | -0.02 | -0.014 | -0.063 | 0.156 | -0.09 | 0.078 | 0.068 | 0.018 | 0.047 | -0.225 | -0.699 (active) | 0.04 | 0.021 | -0.098 | 0.043 | 0.063 | 0.062 | 0.227 | -0.184
11 | ITIH4 (UniProt Q14624) | -0.14 | 0.166 | 0.135 | 0.214 | 0.014 | 0.224 | 0.012 | -0.211 | -0.005 | 0.014 | -0.18 | -0.311 | -0.248 | -0.318 | 0.108 | 0.102 | -0.012 | 0.129 | 0.177 | -0.413
12 | LYN (UniProt P07948) | 0.195 | -0.053 | -0.036 | 0.037 | 0.293 | -0.016 | -0.143 | -0.22 | 0.211 | -0.057 | -0.016 | -0.023 | 0.033 | 0.039 | 0.037 | -0.095 | -0.024 | -0.009 | 0.144 | -0.03
13 | MDN1 (UniProt Q9NU22) | -0.023 | -0.021 | 0.034 | 0.061 | -0.009 | 0.02 | 0.074 | 0.027 | 0.083 | 0.047 | -0.109 | -0.334 (active) | 0.093 | 0.006 | -0.119 | -0.076 | 0.031 | 0.08 | -0.027 | -0.287 (active)
14 | IKZF1 (UniProt Q13422) | 0.144 | 0.036 | -0.007 | 0.041 | -0.006 | 0.044 | 0.034 | 0.177 | -0.018 | -0.052 | 0.079 | -0.067 | 0.053 | -0.052 | 0.018 | -0.048 | 0.024 | 0.008 | 0.051 | -0.239
15 | KIF13A (UniProt Q9H1H9) | -0.005 | 0.021 | -0.005 | -0.004 | 0.018 | -0.045 | 0.04 | -0.005 | -0.021 | -0.009 | 0.007 | -0.041 | -0.003 | 0.004 | -0.05 | -0.068 | -0.026 | 0.068 | -0.012 | 0.039
16 | MAPRE3 (UniProt Q9UPY8) | 0 | -0.002 | -0.021 | 0.074 | -0.07 | 0.041 | 0.06 | 0.136 | -0.037 | 0.027 | -0.105 | -0.226 | 0.101 | 0.01 | 0.009 | -0.041 | -0.009 | 0.051 | -0.068 | -0.061
